Screens: PubChem BioAssay, National Center for Advancing Translational Sciences (NCATS)
The list is not random: actives were taken first. Their share in the collection is about 18%.
LDHA inh: LDHA (human) enzyme inhibition | activity change, % (values are at about 110 or 230 µM) | P00338 | purified LDHA, NADH/diaphorase-resazurin fluorescence; stronger effect = lower value | 480,000 compounds, 0.15% hits; in the data active = activity change below about -30%; inconclusive = mostly about -25% to -30%;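 note: plate controls were DMSO wells for no effect and wells without enzyme for full effect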
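Remaining NADH was detected by diaphorase (0.133 mg/mL) converting 37 µM resazurin to fluorescent resorufin, read at 0 and 20 minutes. The preceding 5-minute room-temperature reaction used 2 nM LDHA, 0.2 mM sodium pyruvate and 0.06 mM NADH at pH 7.4.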
IL1B secr inh: blocks inflammasome-driven IL-1 beta release. THP-1 LPS/ATP IL-1B secretion, AlphaLISA, 16 h; stronger effect = lower value. activity change, % at 57.5 µM. 360,000 compounds, 4.7% hits. AID 743279; in the data active = activity change below about -50%; inconclusive = mostly about -30% to -49%
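Secreted IL-1B measured by AlphaLISA bead assay after 16 h compound exposure of THP-1 cells; compounds (final up to 57.5 uM) added 1 h before LPS (250 ng/mL) and ATP (1.25 mM) stimulation; lower signal means less secretion.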
TDP1 cell CPT: growth inhibition of DT40 Tdp1-/-;hTDP1 cells with camptothecin (screen for TDP1 inhibitors); 420,000 compounds, 12% hits; Potency, µM (highest dose often 46.2 µM), for inactives: at the highest dose activity change, negative = growth inhibition, actives largely listed as inhibitors; chicken DT40 Tdp1-/-;hTDP1 cells + 20 nM CPT, ATP luminescence, 48 h; AID 686979; note: potency is the fitted concentration of half-maximal effect; nearly all actives have a fitted effect of over 55% in size
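Chicken DT40 Tdp1-/- cells complemented with human TDP1, 400 cells/well, exposed to compounds plus 20 nM camptothecin for at least 48 h at 37 C; viability read as ATP content by CellTiter-Glo luminescence.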
TDP1 cell noCPT: qHTS for Inhibitors of human tyrosyl-DNA phosphodiesterase 1 (TDP1): qHTS in cells in absence of CPT | DT40 Tdp1-/- hTDP1 cells, no CPT, ATP luminescence, 48 h | Potency, µM (series often up to 46.2 µM), inactives show at the highest dose activity change, negative = growth inhibition, usual class: inhibitors | 420,000 compounds, 15% hits | AID 686978, 2013; note: potency is the fitted concentration of half-maximal effect; nearly all actives have a fitted effect of over 55% in size
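Compound effects on proliferation are scored in DT40 Tdp1-/-;hTDP1 cells in the absence of CPT. ATP levels (CellTiter-Glo luminescence) are recorded after a ≥48 hr, 37 °C incubation.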
Gal4-VP16 FLuc: Gal4-VP16 reporter inhibition counter-screen | Drosophila S2 Gal4-VP16 UAS-luciferase, luminescence, 20 h | Potency, µM (doses to about 53.6 µM), without a hit: at the top dose activity, negative = inhibition, most hits filed as inhibitors | 310,000 compounds, 3.5% hits | AID 2546;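 note: Gal4-VP16 expression switched on by copper sulfate through the metallothionein promoter; potency is the fitted concentration of half-maximal effect; nearly all actives have a fitted effect of over 50% in size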
RORg inh: blocks mouse ROR gamma transcriptional activity; Drosophila S2 Gal4-RORgamma UAS-luciferase reporter, 20 h; Potency, µM (series often up to 53.6 µM), inactives show at the highest dose activity change, negative = inhibition, usual class: inhibitors; 310,000 compounds, 5.4% hits; note: potency is the fitted concentration of half-maximal effect; nearly all actives have a fitted effect of over 60% in size
Target sequence (P51450 whole entry, looked up, the tested form may be a part): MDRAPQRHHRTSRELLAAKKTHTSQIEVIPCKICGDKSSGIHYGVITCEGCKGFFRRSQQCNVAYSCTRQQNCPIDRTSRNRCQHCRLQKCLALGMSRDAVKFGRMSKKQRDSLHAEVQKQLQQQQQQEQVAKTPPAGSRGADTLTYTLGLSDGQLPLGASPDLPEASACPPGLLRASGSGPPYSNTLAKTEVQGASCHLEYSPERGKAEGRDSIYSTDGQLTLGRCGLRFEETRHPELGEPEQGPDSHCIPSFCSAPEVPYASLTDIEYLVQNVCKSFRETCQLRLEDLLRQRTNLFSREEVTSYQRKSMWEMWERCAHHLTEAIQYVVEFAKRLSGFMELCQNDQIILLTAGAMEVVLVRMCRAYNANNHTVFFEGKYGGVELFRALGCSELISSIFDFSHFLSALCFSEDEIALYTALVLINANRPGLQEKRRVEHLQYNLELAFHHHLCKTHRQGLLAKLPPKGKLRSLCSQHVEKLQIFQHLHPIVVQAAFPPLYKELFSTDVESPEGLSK
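Luciferase reporter read in Schneider cells carrying Gal4-RORγ (mouse) and UAS-Photinus luciferase; cells given compound 1 h before 700 uM copper sulfate induction, then incubated 20 h at ambient temperature.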
The depositor's hits bear a star; ? = inconclusive; . = not tested or not shown. Unless noted, calls come from the whole dose curve; as a rule, active = well fitted curve in the direction sought with a large enough effect; inconclusive = small, poorly fitted or top-dose-only effect, or another doubt; inactive = no such curve, though single readings can be large; an effect the other way counts as inactive or inconclusive. Unless noted, % is set by controls: 0 for no effect and ±100 for the full control effect.

SMILES	LDHA inh	IL1B secr inh	TDP1 cell CPT	TDP1 cell noCPT	Gal4-VP16 FLuc	RORg inh
C#C[C@]1(O)CC[C@H]2[C@@H]3CCC4=C(CCC(=O)C4)[C@H]3CC[C@@]21C	0	-5	?	7.2µM*	6%	43%
N#Cc1ccc(OCC(=O)N2CCN(S(=O)(=O)c3cccc(Cl)c3)CC2)cc1	4	-11	-6%	-20%	.	.
O=C(NC(=S)NNC(=O)c1cccs1)c1ccccc1	-3	84	?	15µM*	16µM*	5.6µM*
COc1ccc(NC(=O)Nc2ccc3c(c2)C(=O)N([C@H](C)CO)C[C@H](C)[C@H](CN(C)Cc2ccc(C(=O)O)cc2)OCCCC[C@@H](C)O3)cc1	-8	12	1%	-33%	.	.
CC1(C)C(C=C(Cl)Cl)C1C(=O)N1CCN(Cc2ccccc2)CC1 (stereo not given)	-8	-51*	-3%	?	17%	?
O=C(Nc1cccc2cccnc12)c1ccc(Cl)c(Cl)c1	10	.	.	.	.	.
O=C(Nc1ccc(C(=O)N2CCCC2)cc1)c1ccccc1	-5	-8	?	?	.	.
O=C(Nc1ccc(F)cc1)c1ccccc1-c1ccccc1	0	.	.	.	.	.
Cc1ccc(Nc2nnc(-c3ccc(C)c(S(=O)(=O)N4CCN(C)CC4)c3)c3ccccc23)cc1	-16	.	18µM*	16µM*	.	.
CCC1(C)NC(=O)N(NC(=O)c2nn(-c3ccccc3)c(=O)c3ccccc23)C1=O (stereo not given)	3	.	.	.	.	.
CCCOc1ccc(C2c3c(-c4ccccc4O)n[nH]c3C(=O)N2Cc2ccncc2)cc1OCC (stereo not given)	-2	.	23µM*	-24%	.	.
COc1ccc2c(C)nc(Nc3nc(C)c(C)c(=O)[nH]3)nc2c1	-2	-100*	4.6µM*	2.9µM*	2.8µM*	5µM*
CCc1c(C)sc2nc(NCCO)n3nc(-c4ccco4)nc3c12	-8	.	.	.	.	.
CCCNC(=O)c1ccc(N2CCC3(CC2)CC(c2ccccc2)=NO3)c(NC(=O)c2cccc(OC)c2)c1	-2	8	?	13µM*	0%	0%
CCOc1ccccc1-n1nnc(S(=O)(=O)c2ccc(C)cc2)c1N	-3	.	?	12µM*	.	.
CCOC(=O)c1ccc(NC(=O)c2nc[nH]c2C(=O)N[C@@H](C)CO)cc1	-13	?	-1%	21µM*	.	.
COc1ccc(-c2ccc(/C=C3/C(=N)N4C=CSC4=NC3=O)o2)c([N+](=O)[O-])c1	-3	6	-30%	?	3.5µM*	2.5µM*
O=C(CCC1CCCCC1)NCC1CCCO1 (stereo not given)	3	.	.	.	.	.
O=C(NCc1ccc2c(c1)OCO2)c1ccc2c(c1)N(Cc1ccccc1F)C(=O)c1ccccc1S2=O (stereo not given)	-2	.	-34%	21µM*	.	.
COc1ccc(C2CC(=O)c3cc(OC)ccc3O2)cc1 (stereo not given)	-5	-26	-27%	?	.	.
CCc1ccc(CNC(=O)c2sc3ncccc3c2-n2c(C)ccc2C)cc1	6	.	15µM*	21µM*	.	.
CCOC(=O)c1ccc(NC(=O)c2cc(S(=O)(=O)N3CCOCC3)ccc2O)cc1	-4	32	?	21µM*	0%	?
O=C(C[C@@H]1C/C=C\C[C@@H](NC(=O)OCC2c3ccccc3-c3ccccc32)C(=O)OCCNC1=O)N[C@@H](CO)Cc1ccccc1	2	24	9.2µM*	8.2µM*	.	.
CCOCCCNC(=O)NC(C)c1c(-n2cccc2)sc2c1CCN(CC)C2 (stereo not given)	1	.	13µM*	16µM*	.	.
O=C(CCC1CCN(C(=O)C2CC=CCC2)CC1)Nc1ccccc1 (stereo not given)	2	18	?	21µM*	.	.
SMILES	LDHA inh	IL1B secr inh	TDP1 cell CPT	TDP1 cell noCPT	Gal4-VP16 FLuc	RORg inh
Nc1cccc(-c2cn3cccnc3n2)c1	17	6	21µM*	?	7%	?
O=S(=O)(Nc1nc2ccccc2nc1Nc1ccc(N2CCOCC2)cc1)c1cc(Cl)ccc1Cl	-1	32	?	13µM*	1%	?
CC(C)c1c(C(=O)N/N=C/c2ccccc2OCc2c(F)cccc2Cl)nnn1-c1nonc1N	-10	69	5.8µM*	2.3µM*	-4%	-13%
Cc1ccc(N(Cc2cc(=O)[nH]c3ccccc23)C(=O)c2ccncc2)cc1	6	.	.	.	.	.
CCc1c(C)nc(Nc2nc(C)c3cc(OC)ccc3n2)[nH]c1=O	2	?	?	21µM*	-10%	-23%
Cc1ccc(-n2nnc(-c3nsc(NC(=O)c4ccc(Cl)cc4)n3)c2C)cc1F	0	.	.	.	.	.
Nc1nc(CSc2nc3ccccc3s2)nc(N2CCCCC2)n1	-8	-23	2%	-21%	13µM*	6.3µM*
O=C(NCC1(N2CCOCC2)CCCCC1)c1cccc(S(=O)(=O)N2CCc3ccccc3C2)c1	3	-10	18µM*	?	-11%	0%
CCOC(=O)c1c(C)[nH]c(C(=O)OCC(=O)OC)c1C	4	.	.	.	.	.
COc1ccccc1OCCCOc1ccc(C)cc1Br	2	2	-13%	?	-16%	0%
O=C(Cc1ccccc1)NCC(=O)N/N=C/c1ccc([N+](=O)[O-])s1	1	?	23µM*	15µM*	-22%	-34%
O=c1oc(-c2cccs2)nc2c1cnn2-c1ccccc1	-6	-6	?	?	-24%	-12%
C=Cc1ccc(Cn2nc(-c3ccc(C)cc3)ccc2=O)cc1	1	-79*	?	?	-5%	1%
CCOC(=O)c1cc(-c2ccc(OC)c(S(=O)(=O)N3CCN(c4ccccc4)CC3)c2)on1	-4	.	16µM*	21µM*	.	.
O=C(O)c1ccc(NC2=CC(c3ccccc3)N(c3ccc(C(=O)O)cc3)C2=O)cc1 (stereo not given)	0	.	.	.	.	.
COc1ccc(CNC(=O)Cn2ncn3c(cc4ccccc43)c2=O)cc1	-5	10	?	?	2%	0%
COc1ccc(C(=O)c2sc(Nc3ccc(Cl)cc3)c(C(N)=O)c2N)cc1	1	.	.	.	.	.
Cc1ccc(S(C)(=O)=O)cc1C(=O)OCC(=O)C(C)(C)C	2	.	.	.	.	.
CCOc1ccc2c(c1)c(C(C)=O)c(C)n2-c1ccccc1	-5	-9	-10%	-7%	9%	36%
